What all share (parameters): scale not given: direction of the effect not stated beside the values
Experiment [1] addresses Protein translocase subunit SecA (Escherichia coli (strain K12)) (UniProt P10408). Nature of the experiment: Assay to Identify E. coli SecA ATPase Inhibitors. The class given is functional. As to conditions: 30 µM.
Experiment [2] has as its target T1, Ubiquitin-activating enzyme e1, putative (Leishmania donovani (strain BPK282A1)) (UniProt E9BSI1).
T1 sequence (whole entry): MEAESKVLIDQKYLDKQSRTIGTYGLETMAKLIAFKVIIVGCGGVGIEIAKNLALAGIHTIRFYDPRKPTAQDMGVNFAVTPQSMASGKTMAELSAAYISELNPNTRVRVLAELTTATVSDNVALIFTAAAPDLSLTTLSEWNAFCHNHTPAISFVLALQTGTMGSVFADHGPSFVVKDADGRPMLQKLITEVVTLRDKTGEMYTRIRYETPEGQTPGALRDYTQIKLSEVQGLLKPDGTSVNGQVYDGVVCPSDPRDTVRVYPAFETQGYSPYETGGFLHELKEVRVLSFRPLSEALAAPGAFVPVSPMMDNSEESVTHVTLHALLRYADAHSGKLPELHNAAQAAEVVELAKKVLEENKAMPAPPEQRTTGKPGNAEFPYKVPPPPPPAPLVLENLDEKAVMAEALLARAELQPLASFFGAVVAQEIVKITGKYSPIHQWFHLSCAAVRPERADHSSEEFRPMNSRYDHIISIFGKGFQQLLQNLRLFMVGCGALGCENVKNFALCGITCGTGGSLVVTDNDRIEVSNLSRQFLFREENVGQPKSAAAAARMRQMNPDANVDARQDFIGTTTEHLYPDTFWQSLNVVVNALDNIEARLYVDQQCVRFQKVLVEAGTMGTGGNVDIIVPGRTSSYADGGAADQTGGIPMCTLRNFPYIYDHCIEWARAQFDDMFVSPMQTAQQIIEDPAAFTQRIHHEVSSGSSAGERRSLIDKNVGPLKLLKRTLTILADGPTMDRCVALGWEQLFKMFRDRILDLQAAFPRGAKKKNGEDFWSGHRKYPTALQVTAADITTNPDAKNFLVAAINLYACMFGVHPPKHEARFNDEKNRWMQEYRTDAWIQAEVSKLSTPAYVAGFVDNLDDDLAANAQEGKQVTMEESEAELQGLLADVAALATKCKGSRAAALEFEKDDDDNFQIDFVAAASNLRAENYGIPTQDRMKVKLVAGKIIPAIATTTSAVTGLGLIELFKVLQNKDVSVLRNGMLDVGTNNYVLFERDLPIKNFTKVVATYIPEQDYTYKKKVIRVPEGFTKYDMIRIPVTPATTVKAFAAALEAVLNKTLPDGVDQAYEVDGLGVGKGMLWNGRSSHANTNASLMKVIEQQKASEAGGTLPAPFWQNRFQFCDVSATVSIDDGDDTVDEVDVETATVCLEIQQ
Description: Leishmania donovani Ubiquitin Activating Enzyme (LdE1). The class given is functional. As to conditions: 30 µM.

Experiment [3] deals with AMP-activated protein kinase, AMPK (Homo sapiens) (UniProt P54646+O43741+P54619+Q9UGJ0+Q9Y478+Q13131+Q9UGI9). Description: AMP-dependent Kinase enzyme assay. An in vitro enzyme assay that detects ADP turnover that is directly proportional to AMPK activity. This uses naive AMPK that is activated during the assay with MK-8722. The class given is functional. As to conditions: 30 µM.

Experiment [4] deals with Sialic acid-binding Ig-like lectin 9 (Homo sapiens) (UniProt Q9Y336). Nature of the experiment: Hs-Siglec9 ALPHAscreen SOP 20170721. The note with it: 10 µM.
Chain of Sialic acid-binding Ig-like lectin 9 (Homo sapiens) (Q9Y336 whole entry): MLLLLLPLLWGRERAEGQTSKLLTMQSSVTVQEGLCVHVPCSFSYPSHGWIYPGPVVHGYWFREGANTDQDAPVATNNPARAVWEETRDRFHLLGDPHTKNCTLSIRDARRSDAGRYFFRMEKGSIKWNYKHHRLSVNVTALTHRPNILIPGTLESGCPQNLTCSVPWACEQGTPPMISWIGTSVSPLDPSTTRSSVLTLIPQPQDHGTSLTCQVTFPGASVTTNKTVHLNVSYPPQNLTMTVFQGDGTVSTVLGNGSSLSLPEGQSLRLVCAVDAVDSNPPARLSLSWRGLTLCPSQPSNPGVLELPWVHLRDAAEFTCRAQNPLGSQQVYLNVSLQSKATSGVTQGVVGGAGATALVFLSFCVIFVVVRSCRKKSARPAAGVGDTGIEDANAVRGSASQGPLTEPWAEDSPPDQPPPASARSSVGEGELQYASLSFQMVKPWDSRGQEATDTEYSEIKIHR
For experiment [5], the system named is Trypanosoma cruzi. Description: Trypanosoma cruzi phosphomannomutase and mannose-1-phosphate guanylyltransferase assay. In kind it is functional. As to conditions: 10 µM.
Experiment [6] has as its target T2, Arginase-2, mitochondrial (Homo sapiens) (UniProt P78540).
T2 sequence (whole entry): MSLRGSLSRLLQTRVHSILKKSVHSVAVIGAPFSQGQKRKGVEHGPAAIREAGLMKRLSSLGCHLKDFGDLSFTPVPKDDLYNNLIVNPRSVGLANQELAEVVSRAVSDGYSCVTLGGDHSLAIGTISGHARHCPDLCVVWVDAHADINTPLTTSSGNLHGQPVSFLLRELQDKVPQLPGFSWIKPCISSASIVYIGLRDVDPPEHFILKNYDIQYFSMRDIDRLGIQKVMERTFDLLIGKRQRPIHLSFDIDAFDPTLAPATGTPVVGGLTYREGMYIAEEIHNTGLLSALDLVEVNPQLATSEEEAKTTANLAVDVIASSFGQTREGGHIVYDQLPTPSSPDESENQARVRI
Description: in vitro enzyme assay to detect the production of urea directly proportional to the activity of Arginase II. Further: in the data most compounds retested in dose-response had high values. The class given is functional. The note with it: 33.3 µM.

Experiment [7] addresses T3, Proteasome subunit beta (Trypanosoma cruzi) (UniProt O96673).
T3 sequence (whole entry): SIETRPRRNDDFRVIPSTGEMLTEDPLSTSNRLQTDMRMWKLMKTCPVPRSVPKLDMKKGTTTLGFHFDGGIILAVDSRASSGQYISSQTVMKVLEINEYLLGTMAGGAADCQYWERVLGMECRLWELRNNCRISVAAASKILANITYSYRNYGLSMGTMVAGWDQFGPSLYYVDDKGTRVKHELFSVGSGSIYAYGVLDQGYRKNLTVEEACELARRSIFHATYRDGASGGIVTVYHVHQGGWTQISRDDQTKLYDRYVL
Description: Trypanosoma cruzi proteasome chymotrypsin-like activity (TcProtChymo) assay. Further: in the data most compounds retested in dose-response had high values. In kind it is functional. As to conditions: 9.37 µM.

The species entered for experiment [8] is Homo sapiens. Nature of the experiment: To identify inhibition of the IFN signalling (Jak-Stat) pathway via expression of an eGFP reporter gene under the control of an IFN-stimulated response element (ISRE) containing MxA promoter. The note with it: 30 µM. The class given is functional. (In general: In a reporter assay the amount or activity of a reporter protein is the signal.)

In experiment [9] the target is T4, Tyrosyl-tRNA synthetase, putative (Trypanosoma cruzi (strain CL Brener)) (UniProt Q4DSP6).
T4 sequence (whole entry): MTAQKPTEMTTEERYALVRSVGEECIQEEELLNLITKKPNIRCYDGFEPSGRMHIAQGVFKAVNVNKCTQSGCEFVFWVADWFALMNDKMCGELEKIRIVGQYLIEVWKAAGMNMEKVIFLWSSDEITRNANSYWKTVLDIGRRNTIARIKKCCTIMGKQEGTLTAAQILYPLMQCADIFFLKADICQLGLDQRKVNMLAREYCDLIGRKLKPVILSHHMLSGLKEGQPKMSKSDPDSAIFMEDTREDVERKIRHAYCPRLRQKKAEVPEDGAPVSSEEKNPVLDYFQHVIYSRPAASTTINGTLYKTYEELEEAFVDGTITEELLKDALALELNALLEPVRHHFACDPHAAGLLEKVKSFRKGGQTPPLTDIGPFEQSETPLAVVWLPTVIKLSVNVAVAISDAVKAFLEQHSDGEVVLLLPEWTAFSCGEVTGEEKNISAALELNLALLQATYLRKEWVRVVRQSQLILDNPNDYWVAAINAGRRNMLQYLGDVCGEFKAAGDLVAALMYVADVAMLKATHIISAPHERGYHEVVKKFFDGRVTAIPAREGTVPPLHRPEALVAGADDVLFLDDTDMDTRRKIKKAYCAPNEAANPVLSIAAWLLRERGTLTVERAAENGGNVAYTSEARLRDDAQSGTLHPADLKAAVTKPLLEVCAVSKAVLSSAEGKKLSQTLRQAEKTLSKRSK
Nature of the experiment: Trypanosoma cruzi tyrosyl tRNA synthetase (TcYRS) _High Tyrosine SOP. Further: in the data most compounds retested in dose-response had high values. As to conditions: 30 µM. In kind it is functional.

The target of experiment [10] is T4, Tyrosyl-tRNA synthetase, putative (Trypanosoma cruzi (strain CL Brener)). Description: Trypanosoma cruzi tyrosyl tRNA synthetase (TcYRS) SOP. In kind it is functional. As to conditions: 30 µM.
Experiment [11] addresses Chromo domain-containing protein 1 (Saccharomyces cerevisiae (strain ATCC 204508 / S288c) (Baker's yeast)) (UniProt P32657). Description: ScCHD-1 Enzyme Inhibition Assay. Further: in the data most compounds retested in dose-response had high values. As to conditions: 30 µM. The class given is functional.

For some assays here: Potency and affinity values are given separately.

Chain of Protein translocase subunit SecA (Escherichia coli (strain K12)) (P10408 whole entry): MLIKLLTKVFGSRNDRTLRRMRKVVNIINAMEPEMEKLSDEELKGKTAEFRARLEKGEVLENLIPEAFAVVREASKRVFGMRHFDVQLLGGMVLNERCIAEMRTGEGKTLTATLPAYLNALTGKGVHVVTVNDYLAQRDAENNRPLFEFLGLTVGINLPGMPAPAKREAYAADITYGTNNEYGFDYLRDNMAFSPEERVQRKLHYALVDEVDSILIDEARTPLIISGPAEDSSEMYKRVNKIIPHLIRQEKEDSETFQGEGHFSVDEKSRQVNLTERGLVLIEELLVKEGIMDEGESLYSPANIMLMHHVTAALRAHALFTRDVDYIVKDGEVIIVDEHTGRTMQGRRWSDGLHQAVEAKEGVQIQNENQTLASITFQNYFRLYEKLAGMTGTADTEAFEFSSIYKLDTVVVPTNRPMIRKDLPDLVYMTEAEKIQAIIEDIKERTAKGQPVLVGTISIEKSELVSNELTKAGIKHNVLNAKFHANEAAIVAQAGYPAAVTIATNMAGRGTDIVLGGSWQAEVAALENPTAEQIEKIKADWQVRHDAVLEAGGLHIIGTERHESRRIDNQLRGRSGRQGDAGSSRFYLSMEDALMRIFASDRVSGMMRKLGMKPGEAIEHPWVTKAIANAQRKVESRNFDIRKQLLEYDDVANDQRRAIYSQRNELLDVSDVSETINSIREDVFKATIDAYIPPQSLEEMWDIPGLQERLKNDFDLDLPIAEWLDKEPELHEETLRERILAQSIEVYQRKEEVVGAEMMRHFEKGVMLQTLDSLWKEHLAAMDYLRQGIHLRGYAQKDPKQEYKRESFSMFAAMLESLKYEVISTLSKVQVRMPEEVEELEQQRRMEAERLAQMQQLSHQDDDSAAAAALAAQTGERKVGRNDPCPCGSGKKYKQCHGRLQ
Chain of Chromo domain-containing protein 1 (Saccharomyces cerevisiae (strain ATCC 204508 / S288c) (Baker's yeast)) (P32657 whole entry, the tested form may be a part): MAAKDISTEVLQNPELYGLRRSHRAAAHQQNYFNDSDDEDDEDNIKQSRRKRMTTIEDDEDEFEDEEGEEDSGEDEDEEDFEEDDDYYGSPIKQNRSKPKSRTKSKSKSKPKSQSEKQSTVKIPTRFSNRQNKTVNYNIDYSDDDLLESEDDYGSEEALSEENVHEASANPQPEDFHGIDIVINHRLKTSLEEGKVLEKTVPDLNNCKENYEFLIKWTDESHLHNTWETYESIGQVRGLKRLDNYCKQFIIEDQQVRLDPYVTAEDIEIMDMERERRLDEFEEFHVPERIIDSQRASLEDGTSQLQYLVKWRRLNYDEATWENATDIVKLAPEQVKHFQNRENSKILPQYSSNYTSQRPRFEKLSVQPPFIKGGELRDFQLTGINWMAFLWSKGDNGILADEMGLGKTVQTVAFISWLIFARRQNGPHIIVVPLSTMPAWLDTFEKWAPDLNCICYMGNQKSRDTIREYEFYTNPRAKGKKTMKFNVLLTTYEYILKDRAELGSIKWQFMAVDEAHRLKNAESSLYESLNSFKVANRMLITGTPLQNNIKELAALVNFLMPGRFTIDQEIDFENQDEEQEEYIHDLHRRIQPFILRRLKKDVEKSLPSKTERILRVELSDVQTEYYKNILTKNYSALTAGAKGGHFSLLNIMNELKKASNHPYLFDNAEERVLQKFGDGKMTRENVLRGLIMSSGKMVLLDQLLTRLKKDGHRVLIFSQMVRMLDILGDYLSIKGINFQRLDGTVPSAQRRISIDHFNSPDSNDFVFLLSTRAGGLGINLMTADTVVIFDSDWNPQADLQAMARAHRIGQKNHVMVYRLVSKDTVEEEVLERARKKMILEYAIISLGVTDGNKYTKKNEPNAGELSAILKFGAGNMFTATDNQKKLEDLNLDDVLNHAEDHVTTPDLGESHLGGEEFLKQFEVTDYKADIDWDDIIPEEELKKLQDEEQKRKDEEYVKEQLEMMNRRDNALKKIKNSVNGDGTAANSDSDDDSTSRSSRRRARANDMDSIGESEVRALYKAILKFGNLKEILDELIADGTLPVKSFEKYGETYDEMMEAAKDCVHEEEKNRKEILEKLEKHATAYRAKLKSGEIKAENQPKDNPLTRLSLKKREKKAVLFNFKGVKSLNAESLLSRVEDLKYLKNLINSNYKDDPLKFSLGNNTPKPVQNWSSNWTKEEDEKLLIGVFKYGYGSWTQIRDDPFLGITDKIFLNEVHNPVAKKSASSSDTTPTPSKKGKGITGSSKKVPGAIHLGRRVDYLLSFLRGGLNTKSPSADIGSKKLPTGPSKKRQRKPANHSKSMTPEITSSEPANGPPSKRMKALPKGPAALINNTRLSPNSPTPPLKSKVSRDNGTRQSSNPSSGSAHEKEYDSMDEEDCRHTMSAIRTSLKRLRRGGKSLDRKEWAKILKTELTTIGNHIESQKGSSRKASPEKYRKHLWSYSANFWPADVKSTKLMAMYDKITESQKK

As for `CNC(=O)[C@H]1C[C@@H]2CN(S(=O)(=O)c3ccccc3)C[C@@H]2N1C`, the Percent Effect is -2.19% in experiment [1]; -5.2% in experiment [2]; 3.6% in [3]; 3.49% in experiment [4]; -0.492% in experiment [5]; -13.8% in experiment [6]. Further, the Percent Effect was 1.83% in experiment [7]; 6.5% in [8]; 2.15% in [9]; -1.24% in [10]; 2.52% in experiment [11].

In the case of `Cc1cc(C)n(C2CCCN(C(=O)Cc3csc(C)n3)C2)n1` (stereo not given), the Percent Effect in experiment [1] is -3.62%; in [2], 0%; in experiment [3] it was -2.28%; in [4] it was 17.5%; in experiment [5] it was 6.7%; in experiment [6], 1.9%. The Percent Effect in experiment [7] is 4.34%; in experiment [8] it was -6.53%; in experiment [9], 4.43%; in [10], -3.8%; in experiment [11] it was -6.83%.

For the compound `Cc1cc(C2CCCN2CC(=O)N(CCC#N)c2ccccc2F)on1` (stereo not given), the Percent Effect in experiment [1] was -2.04%; in experiment [2], 10.8%; in experiment [3], -3.15%; in experiment [4], 8.81%; in experiment [5] it was 4.18%; in [6] it was -4.99%. Further, the Percent Effect is 19.4% in experiment [7]; 8.68% in experiment [8]; 3.96% in experiment [9]; 23.2% in experiment [10]; -6.79% in experiment [11].

Regarding `COCC1COCCC12CCN(CCc1ccccc1)CC2` (stereo not given), the Percent Effect in experiment [1] was -4.75%; in experiment [2], 2.7%; in [3] it was 0.285%; in experiment [4] it was 0.939%; in [5], 6.84%; in [6] it was -3.33%. In addition, the Percent Effect was determined as 16.5% in [7]; 1.25% in [8]; 6.93% in [9]; 8.54% in experiment [10]; 0.841% in experiment [11].

Turning to `Cc1csc(C2CCCN(C(=O)c3cnc4n[nH]c(C)c4c3)C2)n1` (stereo not given), the Percent Effect in [1] was -3.7%; in experiment [2], 10.8%; in experiment [3], -5.48%; in experiment [4], 6.11%; in experiment [5] it was 2.36%; in experiment [6], -2%. Further, the Percent Effect in [7] was 2.7%; in [8], 16.8%; in experiment [9] it was 7.39%; in [10], 18.5%; in [11], -8.83%.

Consider `CCN(CC)C(=O)c1nnc2ccc(N3CCOCC3)cc2n1`, for which the Percent Effect is -7.46% in experiment [1]; 9.33% in [2]; -17.9% in [3]; 3.43% in experiment [4]; 7.27% in [5]; -7.57% in experiment [6]. Further, the Percent Effect in experiment [7] was 14.1%; in [8] it was 11.4%; in experiment [9] it was 3.17%; in experiment [10], 12.8%; in experiment [11], -14.1%.

As to `N#Cc1cc(NC(=O)c2ccsc2)ccc1N1CCC(O)CC1`, the Percent Effect in experiment [1] is -2.1%; in experiment [2], 13.5%; in experiment [3], -3.83%; in experiment [4], 18.9%; in experiment [5], 5.99%; in experiment [6] it was 12.9%. Besides, the Percent Effect in experiment [7] was 19.3%; in experiment [8], 27.8%; in [9], 4.76%; in experiment [10], 14.6%; in [11], -1.54%.

With `CCc1nc(CC(=O)N2CCN(c3cnccn3)CC2)cs1`, the Percent Effect in experiment [1] was -4.23%; in experiment [2], 16.5%; in experiment [3], 1.43%; in experiment [4], 5.88%; in [5], 1.95%; in experiment [6], 1.94%. Further, the Percent Effect in [7] was 0.343%; in [8] it was 11.8%; in experiment [9], 1.04%; in [10], 17.7%; in experiment [11], -26.3%.

On to `CC(C)c1n[nH]c(C(=O)Nc2ccnn2C(C)C)c1Br`, for which the Percent Effect in experiment [1] is -9.82%; in experiment [2], 12.7%; in [3], -6.58%; in experiment [4], 19.3%; in [5], 8.4%; in experiment [6], -6.84%. The Percent Effect is 9.42% in experiment [7]; 39.4% in experiment [8]; 7.39% in experiment [9]; 13.9% in experiment [10]; -9.92% in experiment [11].

Regarding `O=C(c1cccc2c1OCO2)N1CCCC1c1noc(C2CC2)n1` (stereo not given), the Percent Effect in experiment [1] is -5.41%; in [2], 5.06%; in experiment [3] it was -1.36%; in experiment [4] it was -1.04%; in experiment [5], 10.5%; in experiment [6] it was -3.42%. The Percent Effect in experiment [7] is -2.38%; in experiment [8], 5%; in experiment [9], 4.43%; in experiment [10] it was 11.4%; in experiment [11], -6.85%.

The record behind these values is ChEMBL document CHEMBL3988442, “University of Dundee, Small-Polar-MMV Screening Library” (2021).
